Results on ten molecules are retold here after PubChem BioAssay (NCATS).

Where “and” joins values, the source holds several entries; their conditions need not be identical. Equal entries are not always repeated. Values without a mark were called inactive. Inconclusive results are not listed. Calls of active or inactive are those of the source. Unless noted, calls follow the shape of the dose curve; as a rule, active = well fitted curve in the direction sought with a large enough effect; inconclusive = small, poorly fitted or top-dose-only effect, or another doubt; inactive = no such curve, though single readings can be large; an effect the other way counts as inactive or inconclusive.

The nature of assay [1]: AP1 Signaling Pathway (AID 357; active = well fitted curve in either direction with a large enough effect, not every such curve was filed as active;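 also: ME-180 reporter cells stimulated with EGF at its EC50 level; % is scaled to controls: 0 for no effect and ±100 for the full control effect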). Particulars: ME-180 AP-1-bla reporter, EGF-induced, beta-lactamase ratio, 5 h; at 17.2 µM (top of the series). Put shortly:
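AP-1-bla ME-180 cells, Opti-MEM + 0.5% dialyzed FBS, plated overnight 37 °C. Cpd titration + EC50 EGF, 5 h 37 °C. CCF4 2.5 h RT; ex 405, em 460/530 ratio → %activity, AC50.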

Assay [2] deals with Cytochrome P450 1A2 (Homo sapiens) (UniProt P05177). The experiment in a line: p450-cyp1a2 (AID 410; calls by dose curve; also: potency is read from the fitted curve at half-maximal effect;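 as to activity change, negative = inhibition: -100% = full effect of reference inhibitor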). The method, boiled down: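 Read-out is luminescence from luciferin produced by CYP1A2 demethylation of Luciferin-ME (100uM, at Km). Detection reagent stopped the 60 min NADPH-dependent reaction; signals were normalized to 57 uM furafylline.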
A short description of assay [3]: NFAT Signaling Pathway (AID 444; active = well fitted curve in either direction with a large enough effect, not every such curve was filed as active;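 also: carbachol stimulus at about its EC50 of 1 µM final; % is scaled to controls: 0 for no effect and ±100 for the full control effect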). Particulars: Jurkat NFAT-bla M1, carbachol, beta-lactamase ratio, 5 h; at 17.2 µM (top of the series). Put shortly:
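Read-out: CCF4 FRET ratio (460 nm/530 nm) after 1 h RT dye loading, used for %activity and AC50 from titration series. Cells: Jurkat NFAT-β-lactamase/M1 line, treated with compound plus 1 uM carbachol for 5 h, 37 °C.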

The nature of assay [4]: Stat Signaling Pathway (AID 446; active = well fitted curve in either direction with a large enough effect, not every such curve was filed as active;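 also: ME-180 cervical cancer cells given 40 pM IL-6 alongside compound; SIE-controlled beta-lactamase reporter measured as 460/530 nm FRET emission ratio; % is scaled to controls: 0 for no effect and ±100 for the full control effect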). Particulars: ME-180 (cervical carcinoma) SIE beta-lactamase reporter, IL-6 stimulated, 5 h; at 17.2 µM (top of the series). Put shortly: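 Emission at 460 and 530 nm (excitation 405 nm) reports SIE-controlled beta-lactamase in ME-180 cells. Cells received compound with 40 pM IL-6 for 5 hrs at 37 C; data scaled between 300 pM IL-6 and 125 nM JAK-inhibitor controls.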

Assay [5] has as its target Glucocorticoid receptor (Homo sapiens) (UniProt P04150). Kind of assay: GR-GFP Redistribution (AID 450;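 active = compounds whose dose series gives a full or clear partial fitted curve of increased nuclear translocation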; also: potency is read from the fitted curve at half-maximal effect). To be noted: U2OS GR-GFP nuclear translocation, laser cytometry, 2 h.
Assay [6] shares this target. The experiment in a line: GR-EFC Redistribution (AID 451; calls by dose curve; also: potency is read from the fitted curve at half-maximal effect). Particulars: CHO-K1 GR-EFC translocation, beta-gal luminescence, 2 h. The method, boiled down: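 Translocation of GR-ED fusion to nuclear EA restores b-gal, read by luminescence after 1 h room-temperature detection. Engineered CHO-K1 biosensor cells, 1,000/well, exposed 2 h at 37 C to titrations up to 46 uM final.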

In assay [7] the target is Mitogen-activated protein kinase 10 (Mus musculus) (UniProt Q61831). The experiment in a line: JNK3 AlphaScreen Assay (AID 530; active = well fitted curve in either direction with a large enough effect, not every such curve was filed as active;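 also: kinase came from lysate of stimulated human HepG2 cells; signal reports phosphorylation of biotinylated GST-cJun 1-79 at Ser73 with 10 µM ATP; % is scaled to controls: 0 for no effect and ±100 for the full control effect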). The method, boiled down:
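Kinase buffer: 20 mM Tris-HCl pH 7.6, 10 mM MgCl2, 1 mM DTT, 0.1 mM Na3VO4, 0.01% Tween-20; ATP 10 uM. Substrate biotin-GST-cJun(1-79), enzyme from activated HepG2 lysates. Detection by Ser73 phospho-antibody AlphaScreen.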

The target in assay [8] is 3',5'-cyclic-AMP phosphodiesterase 4B (Homo sapiens) (UniProt Q07343). Kind of assay: qHTS Assay for Inhibitors of PDE-IV (AID 607; active = well fitted activation curve with a large enough effect in the main read-out, with a control signal flat, not every such curve was filed as active; also: % of control where 0% means no effect). The method, boiled down: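 The readout is membrane depolarisation from a cAMP-sensing CNG channel, detected with a potential dye at ex 535/em 590. Cells were HEK293-derived (endogenous PDE-IV) at 1000 cells/well, titrated up to 22.9 uM final.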

The target of assay [9] is Ubiquitin carboxyl-terminal hydrolase 1 (Homo sapiens) (UniProt O94782). The experiment in a line: Inhibitors of USP1/UAF1: Pilot qHTS (AID 504865).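 Also: rhodamine fluorescence freed from ubiquitin-rhodamine substrate followed over time; top concentration of the series differs between compounds; % is scaled to controls: 0 for no effect and ±100 for the full control effect; nearly all actives have a fitted effect of over 35% in size.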 The method, boiled down: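 USP1/UAF1 complex (1nM) preincubated with compound 15 min at room temperature, then Ub-Rho substrate (150nM final) added. Fluorescence read kinetically at 480/540 nm, 6 reads every 60 seconds. Buffer: 50mM HEPES pH 7.8, 0.5mM EDTA, 0.1 mg/ml BSA, 1mM TCEP, 0.01% Tween-20.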

Assay [10] addresses DNA dC->dU-editing enzyme APOBEC-3G (Homo sapiens) (UniProt Q9HC16). The experiment in a line: qHTS for inhibitors of Vif-A3G interactions: Validation (AID 588379). Also: potency is read from the fitted curve at half-maximal effect. As to activity change, negative = inhibition: 0% is about no effect. Put shortly: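 Yellow fluorescence (Ex 488, Em 500-530) of Vif-coexpressing HeLa A3G-eYFP cells, scanned by Acumen cytometer, reports blocked A3G degradation. Cells plated at 700/well overnight at 37 deg C before compound addition, then a further overnight compound incubation at 37 deg C.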

For assay [11], the system named is Zika virus NS2B-NS3 protease. The experiment in a line: Primary screen GU AMC qHTS for Zika virus inhibitors (AID 1347154).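 Also: 0% = no-inhibitor control and -100% = no-enzyme control; nearly all actives have a fitted effect of over 70% in size.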 The method, boiled down: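 Fluorogenic AMC-substrate cleavage by noncovalent NS2B-NS3 protease complex (25 nM, pH 8.0 Tris buffer with Tween 20) followed for 15 minutes at room temperature (~20% conversion). Percent inhibition from ex340/em450 signal change, fitted by 4-parameter Hill equation.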

Assay [12] can be described thus: Primary qHTS for small molecule stabilizers of the endoplasmic reticulum resident proteome: Secreted ER Calcium Modulated Protein (SERCaMP) assay (AID 1508630). Also: % is scaled to controls: 0 for no effect and ±100 for the full control effect. Put shortly:
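The SH-SY5Y reporter protocol was run at 3 concentrations up to 38.3 uM (primary) or 11 concentrations (follow-up): 16 h compound, 100 nM thapsigargin for 4 h, then extracellular luciferase luminescence.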

Assay [13] concerns the target Cytochrome P450 2C9 (Homo sapiens) (UniProt P11712). The experiment in a line: qHTS Assay for Inhibitors and Substrates of Cytochrome P450 2C9 (AID 883). Also: nearly all actives have a fitted effect of over 60% in size. Also: potency is read from the fitted curve at half-maximal effect. Put shortly: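 Inhibition of CYP2C9 is scored as loss of luminescence, with 57uM sulphaphenazole defining 100% inhibition. Substrate Luciferin-H is used at 100uM, equal to its KM; enzyme at 10nM in 25mM KPO4, 60 min at 37C with NADPH regeneration.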

Assay [14] concerns the target Cytochrome P450 3A4 (Homo sapiens) (UniProt P08684). The experiment in a line: qHTS Assay for Activators of Cytochrome P450 3A4 (AID 885). Also: nearly all actives have a fitted effect of over 65% in size. Put shortly:
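Activators are scored by enhanced luminescence from CYP3A4 conversion of luciferin-PPXE (25uM, equal to KM) to luciferin, after 60 min at RT with an NADPH-regenerating system.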

For assay [15], the target named is Cytochrome P450 2D6 (Homo sapiens) (UniProt P10635). The experiment in a line: qHTS Assay for Inhibitors and Substrates of Cytochrome P450 2D6 (AID 891). Also: potency is read from the fitted curve at half-maximal effect; nearly all actives have a fitted effect of over 60% in size. The method, boiled down: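 Luminescent read-out of luciferin formed by 5 nM human CYP2D6 demethylating 30 uM Luciferin-ME EGE (Km level) over 60 min at room temperature after NADPH regeneration addition. Data normalized to full inhibition by 1.43 uM quinidine.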

For assay [16], the target named is Cytochrome P450 2C19 (Homo sapiens) (UniProt P33261). The experiment in a line: qHTS Assay for Inhibitors and Substrates of Cytochrome P450 2C19 (AID 899). Also: % is scaled to controls: 0 for no effect and ±100 for the full control effect; nearly all actives have a fitted effect of over 60% in size. The method, boiled down: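 5nM enzyme + 10uM Luciferin-H EGE (=KM), 50mM KPO4; cpd pin-transferred, 10 min 37C; NADPH regen, 60 min 37C; stopped w/ luciferin detection reagent, 20 min; luminescence. Normalized to 57uM ketoconazole (AC100).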
Chain of Cytochrome P450 2C19 (Homo sapiens) (P33261 whole entry, looked up): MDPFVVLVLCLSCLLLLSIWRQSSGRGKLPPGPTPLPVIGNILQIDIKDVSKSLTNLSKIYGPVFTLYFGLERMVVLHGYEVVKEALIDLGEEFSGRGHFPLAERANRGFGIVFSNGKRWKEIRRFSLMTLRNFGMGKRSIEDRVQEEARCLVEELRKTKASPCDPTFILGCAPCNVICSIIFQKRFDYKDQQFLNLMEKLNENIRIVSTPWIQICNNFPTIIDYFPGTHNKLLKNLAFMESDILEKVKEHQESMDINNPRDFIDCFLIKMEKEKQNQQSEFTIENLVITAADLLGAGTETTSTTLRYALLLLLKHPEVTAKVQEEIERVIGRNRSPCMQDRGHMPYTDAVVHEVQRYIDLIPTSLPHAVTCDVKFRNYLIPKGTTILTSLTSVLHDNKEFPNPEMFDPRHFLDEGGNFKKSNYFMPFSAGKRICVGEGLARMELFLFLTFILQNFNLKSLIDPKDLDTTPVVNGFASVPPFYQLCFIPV

Chain of Cytochrome P450 2C9 (Homo sapiens) (P11712 whole entry, looked up): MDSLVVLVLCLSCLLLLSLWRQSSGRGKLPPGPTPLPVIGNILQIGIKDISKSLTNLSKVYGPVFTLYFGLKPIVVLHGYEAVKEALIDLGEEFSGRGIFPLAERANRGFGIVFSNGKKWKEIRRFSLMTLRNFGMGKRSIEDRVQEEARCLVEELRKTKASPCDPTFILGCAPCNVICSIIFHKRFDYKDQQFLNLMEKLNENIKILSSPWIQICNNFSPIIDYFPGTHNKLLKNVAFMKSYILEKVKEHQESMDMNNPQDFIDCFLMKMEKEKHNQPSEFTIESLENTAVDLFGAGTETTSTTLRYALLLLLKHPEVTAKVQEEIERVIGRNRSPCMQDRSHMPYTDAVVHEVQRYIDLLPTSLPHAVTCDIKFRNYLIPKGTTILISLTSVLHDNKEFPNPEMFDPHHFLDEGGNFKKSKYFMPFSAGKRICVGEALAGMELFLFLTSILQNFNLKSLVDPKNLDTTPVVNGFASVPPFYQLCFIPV
Chain of Glucocorticoid receptor (Homo sapiens) (P04150 whole entry, looked up, the tested form may be a part): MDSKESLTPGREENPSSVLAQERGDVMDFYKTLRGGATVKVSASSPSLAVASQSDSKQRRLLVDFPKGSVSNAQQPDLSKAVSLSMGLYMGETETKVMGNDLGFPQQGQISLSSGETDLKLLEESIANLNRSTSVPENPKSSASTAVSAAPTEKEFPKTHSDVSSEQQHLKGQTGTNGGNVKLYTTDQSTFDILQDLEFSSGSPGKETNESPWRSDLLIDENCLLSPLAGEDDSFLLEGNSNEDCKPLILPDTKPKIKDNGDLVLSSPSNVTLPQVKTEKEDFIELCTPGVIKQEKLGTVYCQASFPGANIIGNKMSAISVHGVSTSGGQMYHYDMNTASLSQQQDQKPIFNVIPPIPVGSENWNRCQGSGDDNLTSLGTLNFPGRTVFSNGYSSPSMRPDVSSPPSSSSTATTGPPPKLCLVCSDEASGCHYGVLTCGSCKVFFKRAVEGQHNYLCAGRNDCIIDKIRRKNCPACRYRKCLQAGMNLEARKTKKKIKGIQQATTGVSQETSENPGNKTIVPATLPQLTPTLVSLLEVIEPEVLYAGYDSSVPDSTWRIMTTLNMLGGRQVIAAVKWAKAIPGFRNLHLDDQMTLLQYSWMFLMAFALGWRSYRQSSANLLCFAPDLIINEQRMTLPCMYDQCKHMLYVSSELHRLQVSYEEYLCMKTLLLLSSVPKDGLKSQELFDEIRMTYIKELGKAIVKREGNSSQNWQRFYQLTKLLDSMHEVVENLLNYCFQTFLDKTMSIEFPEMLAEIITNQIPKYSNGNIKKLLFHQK
Chain of Cytochrome P450 1A2 (Homo sapiens) (P05177 whole entry, looked up): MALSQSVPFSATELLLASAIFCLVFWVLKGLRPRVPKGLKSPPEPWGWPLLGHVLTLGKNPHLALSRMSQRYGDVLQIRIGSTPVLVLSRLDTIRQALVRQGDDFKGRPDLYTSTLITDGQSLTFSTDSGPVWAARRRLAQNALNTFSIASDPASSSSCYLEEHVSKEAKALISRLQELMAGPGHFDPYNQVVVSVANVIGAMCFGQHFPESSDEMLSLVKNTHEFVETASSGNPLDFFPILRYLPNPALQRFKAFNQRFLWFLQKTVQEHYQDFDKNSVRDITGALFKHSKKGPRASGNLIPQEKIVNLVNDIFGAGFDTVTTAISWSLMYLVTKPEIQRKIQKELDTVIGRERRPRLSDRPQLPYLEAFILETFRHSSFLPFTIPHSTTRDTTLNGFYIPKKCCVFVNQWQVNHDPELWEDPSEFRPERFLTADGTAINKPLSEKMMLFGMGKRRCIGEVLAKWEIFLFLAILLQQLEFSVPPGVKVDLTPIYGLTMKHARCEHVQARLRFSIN
Chain of DNA dC->dU-editing enzyme APOBEC-3G (Homo sapiens) (Q9HC16 whole entry, looked up): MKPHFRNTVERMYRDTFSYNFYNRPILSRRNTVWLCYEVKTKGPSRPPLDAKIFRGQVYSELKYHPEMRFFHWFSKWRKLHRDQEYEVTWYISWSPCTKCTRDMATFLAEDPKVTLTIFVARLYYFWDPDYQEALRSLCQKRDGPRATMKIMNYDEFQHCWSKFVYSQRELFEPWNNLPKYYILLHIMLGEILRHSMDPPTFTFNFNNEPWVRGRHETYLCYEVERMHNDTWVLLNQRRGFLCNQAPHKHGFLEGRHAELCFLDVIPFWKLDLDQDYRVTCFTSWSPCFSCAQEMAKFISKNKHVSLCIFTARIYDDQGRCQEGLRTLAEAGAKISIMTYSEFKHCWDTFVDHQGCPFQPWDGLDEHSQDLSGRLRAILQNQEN
Chain of Ubiquitin carboxyl-terminal hydrolase 1 (Homo sapiens) (O94782 whole entry, looked up): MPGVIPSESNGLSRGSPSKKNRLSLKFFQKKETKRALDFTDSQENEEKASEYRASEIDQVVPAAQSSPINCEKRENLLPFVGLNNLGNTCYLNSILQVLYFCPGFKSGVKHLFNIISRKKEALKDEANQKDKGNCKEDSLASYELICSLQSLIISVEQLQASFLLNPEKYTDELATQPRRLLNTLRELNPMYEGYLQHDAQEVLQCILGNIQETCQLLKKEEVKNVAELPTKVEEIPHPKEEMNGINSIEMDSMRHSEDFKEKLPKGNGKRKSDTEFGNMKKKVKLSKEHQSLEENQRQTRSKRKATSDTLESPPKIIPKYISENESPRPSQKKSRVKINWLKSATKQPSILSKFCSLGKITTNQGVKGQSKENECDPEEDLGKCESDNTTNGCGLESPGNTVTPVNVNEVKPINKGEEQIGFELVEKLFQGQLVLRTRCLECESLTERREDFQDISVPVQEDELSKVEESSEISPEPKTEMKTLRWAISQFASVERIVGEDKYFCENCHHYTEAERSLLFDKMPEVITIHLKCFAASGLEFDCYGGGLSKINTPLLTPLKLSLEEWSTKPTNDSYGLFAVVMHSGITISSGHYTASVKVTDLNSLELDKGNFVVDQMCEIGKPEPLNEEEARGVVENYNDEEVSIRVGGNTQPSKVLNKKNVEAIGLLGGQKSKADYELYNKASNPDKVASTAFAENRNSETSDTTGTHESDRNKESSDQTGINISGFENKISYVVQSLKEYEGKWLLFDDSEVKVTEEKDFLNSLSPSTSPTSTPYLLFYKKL
Chain of 3',5'-cyclic-AMP phosphodiesterase 4B (Homo sapiens) (Q07343 whole entry, looked up): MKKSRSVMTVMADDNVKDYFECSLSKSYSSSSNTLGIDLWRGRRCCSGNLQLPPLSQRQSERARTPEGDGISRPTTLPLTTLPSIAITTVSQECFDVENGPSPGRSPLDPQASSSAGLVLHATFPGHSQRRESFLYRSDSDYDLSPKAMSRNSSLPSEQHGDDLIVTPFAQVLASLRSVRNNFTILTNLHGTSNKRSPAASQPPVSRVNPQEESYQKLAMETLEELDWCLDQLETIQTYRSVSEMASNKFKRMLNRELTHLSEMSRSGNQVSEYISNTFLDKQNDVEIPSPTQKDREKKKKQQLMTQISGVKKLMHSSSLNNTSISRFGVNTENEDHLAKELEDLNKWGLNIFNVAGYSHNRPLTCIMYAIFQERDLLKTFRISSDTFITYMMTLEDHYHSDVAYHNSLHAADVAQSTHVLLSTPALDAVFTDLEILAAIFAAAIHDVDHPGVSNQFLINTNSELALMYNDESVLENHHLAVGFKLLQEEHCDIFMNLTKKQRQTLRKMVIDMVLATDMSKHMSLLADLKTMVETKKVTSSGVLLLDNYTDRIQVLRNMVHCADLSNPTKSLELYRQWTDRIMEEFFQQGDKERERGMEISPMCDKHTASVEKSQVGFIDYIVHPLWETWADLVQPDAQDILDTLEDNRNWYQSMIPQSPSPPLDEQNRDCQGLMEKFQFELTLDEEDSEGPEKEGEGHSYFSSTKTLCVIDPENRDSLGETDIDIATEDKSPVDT
Chain of Cytochrome P450 2D6 (Homo sapiens) (P10635 whole entry, looked up): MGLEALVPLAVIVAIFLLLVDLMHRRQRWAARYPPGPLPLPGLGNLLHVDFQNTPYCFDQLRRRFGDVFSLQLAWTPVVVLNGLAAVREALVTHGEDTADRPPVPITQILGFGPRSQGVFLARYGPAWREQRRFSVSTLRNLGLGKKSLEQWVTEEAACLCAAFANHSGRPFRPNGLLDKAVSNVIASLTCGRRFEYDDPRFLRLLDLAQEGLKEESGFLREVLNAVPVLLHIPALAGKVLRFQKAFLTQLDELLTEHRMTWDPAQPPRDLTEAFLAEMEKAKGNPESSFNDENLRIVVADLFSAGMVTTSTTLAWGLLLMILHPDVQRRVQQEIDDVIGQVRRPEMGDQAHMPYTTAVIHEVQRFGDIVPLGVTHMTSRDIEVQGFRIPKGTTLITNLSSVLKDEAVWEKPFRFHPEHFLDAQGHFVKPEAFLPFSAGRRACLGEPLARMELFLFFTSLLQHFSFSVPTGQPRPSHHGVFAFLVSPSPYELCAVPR

For `CC(C)NC[C@@H](O)COc1ccc(COCCOC(C)C)cc1`, the activity change, negative = inhibition in assay [1] is -0.912%; in assay [3], 3.53%. In addition, the Potency entry in assay [2], in assay [7], in assay [8], in assay [9], in assay [10] and in [11] was “inactive” each time. Further, the Potency result in assay [12] was “inactive”. Also, the activity, negative = inhibition in assay [4] is 15.4%. Further, the Potency was > 20.6 µM and > 46 µM in assay [5]; > 20.6 µM and > 46 µM in [6].

`CCCCC[C@H](O)CC(=O)CCc1ccc(O)c(OC)c1`: the Potency entry in assay [11] and in assay [12] was “inactive” throughout.

In the case of `CCCCC[C@H](O)/C=C/[C@@H]1[C@@H](CCCCCCC(=O)O)[C@@H](O)C[C@H]1O`, the activity change, negative = inhibition in [1] was 8.11%; in [11], 8.46% [at 6.83 µM]; in assay [12], -7.27% [at 3.88 µM]. The activity, negative = inhibition in [4] was 2.03%. Moreover, the Potency in [5] was above 20.6 µM.

For the molecule `COc1cc([C@@H]2c3cc4c(cc3C(O[C@@H]3O[C@@H]5CO[C@@H](c6cccs6)OC5[C@H](O)[C@H]3O)C3COC(=O)[C@@H]32)OCO4)cc(OC)c1O` (stereo not given in full), the Potency result in assay [11] and in assay [12] was “inactive” throughout.

As to `O=C(N/N=C\c1ccccc1O)c1ccccc1O`, the Potency is 0.794 µM (active) in assay [2], above 46 µM in assay [5], above 46 µM in assay [6] and 7.94 µM (active) in assay [15]. Moreover, the Potency entry in [8], in assay [13], in assay [14], in [16], in assay [9] and in assay [11] was “inactive” each time. The Potency entry in assay [12] is “inactive”.

Regarding `CCCCN1CCC(CCC(=O)c2cc(Cl)c(N)cc2OC)CC1`, the Potency result in [2], in [7], in assay [8], in assay [13], in [9] and in assay [10] was “inactive” in each case. Also, the Potency result in assay [11] and in [12] was “inactive” in each case. Also, the Potency in assay [5] and in assay [6] was above 46 µM throughout.

As to `CC(C)(C)Cn1nc(-c2ccc(Cl)cc2)c2c(N)ncnc21`, the Potency in assay [2] was 0.158 µM (active); in assay [5], above 46 µM; in [6] it was above 46 µM. In addition, the Potency result in assay [9], in assay [10], in [11] and in assay [12] was “inactive” throughout.

Regarding `O=c1[nH]c2cc(Cl)ccc2c(O)c1-c1cccc(Oc2ccccc2)c1`, the Potency in assay [2] is 2.51 µM (active); in assay [5], above 46 µM; in assay [6] it was above 46 µM; in [15] it was 6.31 µM (active). The Potency result in [7], in assay [9], in assay [10], in assay [11] and in assay [12] was “inactive” in each case.

Consider `NS(=O)(=O)c1cccc2c1c([N+](=O)[O-])cc1[nH]c(=O)c(=O)[nH]c12`, for which the Potency entry in assay [2], in [7], in assay [10], in [11] and in [12] was “inactive” in each case. Besides, the Potency in assay [5] and in assay [6] was above 46 µM in each case.

For `COC(=O)/C=C\c1cc(O)ccc1O`, the Potency in assay [2] is 3.98 µM (active); in assay [5] it was above 46 µM; in assay [6], above 46 µM; in assay [13], 7.94 µM (active); in [10] it was 18.8 µM (active). The Potency result in [7], in assay [8], in [9], in assay [11] and in assay [12] was “inactive” in each case.
